Reference: PubChem BioAssay AID1345085 (National Center for Advancing Translational Sciences (NCATS), 2018)
Inconclusive results are not listed. Where a call stands in place of a potency, no number is given. A number with no mark means an inactive call. Activity calls are given as the source filed them. Calls come from the whole dose curve; as a rule, active = well fitted cell-killing curve with a large enough effect; inconclusive = small, poorly fitted or top-dose-only effect, or effect the other way; inactive = no such curve, though single readings can be large or run the other way.

The compounds below were run on SW626 (assay: Confirmatory qHTS for gynecologic anti-cancer compounds from libraries of approved drugs and bioactive compounds). Conditions: gynecologic cancer cell panel viability, ATPlite luminescence, 48 h; series mostly up to 57.6 µM.
In short: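 Cells (1,000/well) plated 16 h, then exposed 48 h at 37 °C to 11 concentrations (1:3) from 57.5 uM to 0.977 nM. Viability by ATPlite luminescence after 15 min; IC50 derived, with HEK 293T used for selectivity index.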
Note: nearly all actives have a fitted effect of over 55% in size.
Potency is the fitted concentration of half-maximal effect.

How did the Potency turn out when `O=C(c1ccc(/C=C/c2n[nH]c3ccccc23)cc1)N1CCNCC1` was run?
Its Potency is 15.3 µM (active).

How did the Potency turn out when `Cc1cnc(Nc2ccc(F)cc2Cl)nc1-c1c[nH]c(C(=O)NC(CO)c2cccc(Cl)c2)c1` (configuration not stated) was run?
Its Potency is “inactive”.

How did the Potency turn out when `CC[C@@]1(O)C(=O)OCc2c1cc1n(c2=O)Cc2cc3c(CN(C)C)c(O)ccc3nc2-1` was run?
Its Potency is 0.863 µM (active).

`CN(C)C1CCN(C(=O)c2ccc(NC(=O)Nc3nc(N4CCOCC4)nc(N4CCOCC4)n3)cc2)CC1` was tested. Which Potency did it give?
Its Potency is 0.685 µM (active).

`COC(=O)c1ccc2c(C(=Nc3ccc(N(C)C(=O)CN4CCN(C)CC4)cc3)c3ccccc3)c(O)[nH]c2c1` was tested. Which Potency did it give?
The Potency was 24.3 µM (active).

For `COCCOc1nc(-c2ccc(Cl)c(Cl)c2)n(-c2ccc(NC(=O)CCl)cc2)n1`, which Potency is on record?
Its Potency is 6.11 µM (active).

How did the Potency turn out when `C=CC(=O)Nc1cccc(Oc2nc(Nc3ccc(N4CCN(C)CC4)cc3)ncc2Cl)c1` was run?
The Potency was 24.3 µM (active).

Which Potency does the source give for `CN1C(=O)C(Cc2c[nH]c3ccccc23)NC1=S` (configuration not stated) here?
The Potency was “inactive”.

With `CC1=C(CO)C(=O)O[C@@H]([C@@H](C)[C@H]2CC[C@H]3[C@@H]4C[C@H]5O[C@]56[C@@H](O)C=CC(=O)[C@]6(C)[C@H]4CC[C@]23C)C1` as the compound, how does the Potency read?
The Potency was 5.3 µM (active).

`Nc1ccccc1NC(=O)c1ccc(CNC(=O)OCc2cccnc2)cc1` was tested. Which Potency did it give?
The Potency was 3.06 µM (active).

How did the Potency turn out when `CC(C)C[C@H](NC(=O)[C@H](CCc1ccccc1)NC(=O)CN1CCOCC1)C(=O)N[C@@H](Cc1ccccc1)C(=O)N[C@@H](CC(C)C)C(=O)[C@@]1(C)CO1` was run?
Its Potency is 1.09 µM (active).

With `CC(C)(C(=O)NCC(F)(F)C(F)(F)F)C(=O)NC1C(=O)Nc2ccccc2-c2ccccc21` (configuration not stated) as the compound, how does the Potency read?
Its Potency is “inactive”.

Which Potency does the source give for `COc1c(C)c2c(c(O)c1C/C=C(\C)CCC(=O)O)C(=O)OC2` here?
The Potency was “inactive”.

Which Potency does the source give for `O=C(O)C1(Cc2cccc(Nc3nccs3)n2)CCC(Oc2cccc(Cl)c2F)CC1` (configuration not stated) here?
The Potency was “inactive”.

How did the activity change, negative = viability loss turn out when `CC[C@H](Nc1ncnc2nc[nH]c12)c1nc2cccc(F)c2c(=O)n1-c1ccccc1` was run?
The activity change, negative = viability loss was -5.07% [at 10.7 µM].

Which Potency does the source give for `CS(=O)(=O)c1ccc(C(=O)Nc2ccc(Cl)c(-c3ccccn3)c2)c(Cl)c1` here?
The Potency was “inactive”.

`CC(C)c1nn(-c2c(Cl)cccc2Cl)c2nc(Cc3ccc(OCCO)cc3)[nH]c(=O)c12` was tested. Which Potency did it give?
Its Potency is “inactive”.

`CC1(C)[C@@H](O)CC[C@]2(C)[C@H]3C(=O)C=C4[C@@H]5C[C@@](C)(C(=O)O)CC[C@]5(C)CC[C@@]4(C)[C@]3(C)CC[C@@H]12` was tested. Which Potency did it give?
Its Potency is “inactive”.

How did the Potency turn out when `NC(=O)c1cnc(-c2ccc(C3(N)CCC3)cc2)c(-c2ccccc2)c1` was run?
The Potency was 24.3 µM (active).

`Cc1nc(NC(=O)N2CCCC2C(N)=O)sc1-c1csc(C(C)(C)C)n1` (configuration not stated) was tested. Which Potency did it give?
The Potency was “inactive”.

With `O=C1NC(=O)C(c2cnc3ccccn23)=C1c1cn2c3c(cccc13)CN(C(=O)N1CCOCC1)CC2` as the compound, how does the Potency read?
The Potency was “inactive”.

For `NC(=O)Nc1cc(-c2cccc(F)c2)sc1C(=O)NC1CCCNC1` (configuration not stated), which Potency is on record?
The Potency was 0.306 µM (active).

`COc1cc(C(=O)N2CCC(N3CCN(C)CC3)CC2)ccc1Nc1ncc2c(n1)N(C)c1ccccc1C(=O)N2C` was tested. Which Potency did it give?
Its Potency is 7.69 µM (active).

How did the Potency turn out when `Cc1cc(Nc2cc(N3CCN(C)CC3)nc(/C=C/c3ccccc3)n2)n[nH]1` was run?
The Potency was 21.7 µM (active).

Which Potency does the source give for `NC(=O)c1cccc2cn(-c3ccc([C@@H]4CCCNC4)cc3)nc12` here?
The Potency was “inactive”.

`CCN1C[C@H](C)n2c(c(O)c3c(=O)n(Cc4ccc(F)c(Cl)c4)nc(C(=O)NC)c32)C1=O` was tested. Which Potency did it give?
Its Potency is “inactive”.

How did the Potency turn out when `C[C@]12CCC(=O)C=C1[C@@H]1C[C@@H]1[C@H]1[C@@H]3[C@@H]4C[C@@H]4[C@@]4(CCC(=O)O4)[C@@]3(C)CC[C@@H]12` was run?
Its Potency is “inactive”.

`Cc1ccc(C(=O)Nc2ccc(CN3CCN(C)CC3)c(C(F)(F)F)c2)cc1C#Cc1cnc2[nH]ncc2c1` was tested. Which Potency did it give?
Its Potency is 1.72 µM (active).

How did the Potency turn out when `FC(F)(F)c1ccc(/C=C/c2nc(COc3ccc(CCCCn4ccnn4)cc3)co2)cc1` was run?
The Potency was “inactive”.

For `CC[C@]1(O)C[C@H]2CN(CCc3c([nH]c4ccccc34)[C@@](C(=O)OC)(c3cc4c(cc3OC)N(C=O)[C@H]3[C@@](O)(C(=O)OC)[C@H](OC(C)=O)[C@]5(CC)C=CCN6CC[C@]43[C@@H]65)C2)C1`, which Potency is on record?
Its Potency is “inactive”.

With `Nc1ncnc2c1ncn2[C@@H]1O[C@H](CO)C[C@H]1O` as the compound, how does the Potency read?
Its Potency is “inactive”.

For `NC1(c2ccc(-c3nc4ccn5c(=O)[nH]nc5c4cc3-c3ccccc3)cc2)CCC1`, which Potency is on record?
Its Potency is “inactive”.
